Experimental data from PubChem BioAssay (NCATS).
Results filed as inconclusive are left out. A number with no mark means an inactive call. The source made the active and inactive calls. Calls follow the shape of the dose curve; as a rule, active = well fitted curve in the direction sought with a large enough effect; inconclusive = small, poorly fitted or top-dose-only effect, or another doubt; inactive = no such curve, though single readings can be large; an effect the other way counts as inactive or inconclusive.

Target: Aldehyde dehydrogenase, mitochondrial (Homo sapiens) (UniProt P05091)
Assay: qHTS for Inhibitors of the Aldehyde Dehydrogenase Family (ALDH2) Primary screen (AID 2061308);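 also: plate controls were vehicle for no effect and reference inhibitor for full effect; nearly all actives have a fitted effect of over 55% in size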
Details: ALDH2 enzyme inhibition qHTS, 1536-well; series mostly up to 56 µM; activity change, negative = inhibition: at the top concentration

Row | Compound | activity change, negative = inhibition | Potency
1 | COc1ccc(-c2nc3ccccc3n2Cc2ccccc2)cc1COc1ccc(NC(C)=O)cc1 | 10.5% | –
2 | CCOc1ccc(CCNC(=O)c2cc3sccc3n2Cc2ccccn2)cc1OCC | 0.765% | –
3 | O=S(=O)(Nc1nccs1)c1ccc(NCc2cc(F)ccc2O)cc1 | 0.332% | –
4 | O=C(O)c1ccc(-c2noc(-c3cccc(Cl)c3)n2)cc1 | -23% | –
5 | CC(=O)Nc1sc2c(c1-c1cncnc1)CCNC2 | -0.556% | –
6 | Cc1ccc([S+](=O)([O-])n2cc(-c3ccc(-c4ccccc4)cc3)c3ccccc32)cc1 | 9.95% | –
7 | Cc1ccc(-c2csc3ncnc(Sc4nnnn4C)c23)cc1 | -7.24% | –
8 | Cc1cccc2oc(NC3=NC(c4[nH]ncc4Cl)C4=C(CCCC4=O)N3)nc12 (stereo not given) | – | inactive
9 | Cc1cc(NS(=O)(=O)CCNC(=O)Cc2ccc(Cl)c(Cl)c2)no1 | 1.97% | –
10 | Cc1ccc(S(=O)(=O)Nc2cnccc2C(=O)Nc2ccc(-n3cncn3)cc2)cc1 | -0.132% | –
11 | Cc1nnc(-c2cnn(C)c2)n1CCCn1ccnc1 | -1.64% | –
12 | O=C1CCc2cc(S(=O)(=O)Nc3cccc(-c4ccccc4)c3)ccc2N1 | -9.34% | –
13 | COc1ccc(S(=O)(=O)N2CCN(C(=O)C3COc4ccccc4O3)CC2)cc1 (stereo not given) | 1.06% | –
14 | Cc1cccc(-c2nnc(C)n2CCCn2ccnc2)c1N | 4.3% | –
15 | COC(=O)c1ccc2c(c1)S(=O)(=O)NC2=O | 10.7% | –
16 | O=C(NCCc1nc2ccccc2n1CCOc1ccc2cccnc2c1)C1CCCCC1 | -4.09% | –
17 | CCNC(=O)C1CCN(C(=O)C(C)(C)NC(=O)Nc2ccccc2Cl)CC1 | -8.9% | –
18 | CCCCNc1nc(C)nc2c1nc(-c1ccccc1)n2CCN1CCCCC1 | 12.1% | –
19 | O=C(Nc1ccc(Cl)c(Cl)c1)Nc1nnc(-c2ccc(F)cc2)s1 | -4.5% | –
20 | Nc1nc(NCc2ccc(-c3ccnc(C(F)(F)F)c3)cc2)c2ccccc2n1 | 20.6% | –

Row | Compound | activity change, negative = inhibition | Potency
21 | Cc1cc2c(s1)c1c(C)nn(Cc3ccccc3F)c(=O)c1n2C | 8.3% | –
22 | CC(C)(C)c1ccc(-c2ccc(=O)n(CC(=O)NCCc3ccccc3)n2)cc1 | 3.93% | –
23 | N#CN1CCC(NS(=O)(=O)c2cccc(F)c2)C1 (stereo not given) | 5.37% | –
24 | CC1OC2OC3C(OCC(O)C3O)OC(=O)C34CCC(C)(C)CC3C3=CCC5C6(C)CC(O)C(OC7OC(CO)C(O)C(O)C7OC7OCC(OC(=O)CC(C)(O)CC(=O)OC1C(OC1OCC(O)C(O)C1O)C2O)C(O)C7O)C(C)(CO)C6CCC5(C)C3(C)CC4O (stereo not given) | 1.27% [at 28 µM] | –
25 | Cc1cc(C)nc(NC(=S)N2CCN(c3ccc(Cl)c(Cl)c3)CC2)c1 | 3.25% | –
26 | CCCn1c(C)nc2c(NCCN3CCCCC3)nc(C)nc21 | 6.92% | –
27 | Cc1cc(C)nc(NC(=S)N2CCN(c3noc4ccccc34)CC2)c1 | -6.28% | –
28 | O=C(CSc1nc2ccccc2[nH]1)N1CCOCC1 | 0.915% | –
29 | CCOC(=O)c1c(-c2ccc(OC)cc2)csc1NC(=O)C1CCCO1 (stereo not given) | -21.4% | –
30 | O=[N+]([O-])c1ccccc1S(=O)(=O)N1CCN(S(=O)(=O)c2ccc3c(c2)OCCO3)CC1 | -0.0717% | –
31 | COc1cc(OC)cc(-c2nnc3n2N=C(c2ccc(OC)cc2OC)CS3)c1 | 0.0445% | –
32 | Cc1cc(N[S+](=O)([O-])c2ccc(NC(=O)Cc3ccc(Cl)nc3)cc2)no1 | -0.698% | –
33 | CCOC(=O)c1ccc(-c2ccc3ncnc(NCc4ncc[nH]4)c3c2)o1 | -4.23% | –
34 | Cc1csc(CNc2ncnc3ccc(-c4ccc5c(c4)OCO5)cc23)c1 | 5.95% | –
35 | COC(=O)c1ccc(O)c2ncc(N(C)C)cc12 | -4.72% | –
36 | C=C1CC2OC(=O)C(=C)C2C(OC(=O)/C(C)=C\C)CC2(C)OC1=CC2=O (stereo not given) | 4.58% | –
37 | CCCn1c(-c2ccc(F)cc2)nc2c(NCC3CCN(C)CC3)nc(C)nc21 | 13% | –
38 | Cn1cc2ccc(-c3ccc4ncnc(NCc5cccs5)c4c3)cc2n1 | -8.42% | –
39 | COc1ccc(CNC(=O)c2nc(S(=O)(=O)Cc3ccccc3)ncc2Cl)cc1 | -4.86% | –
40 | Cc1ccc(S(=O)(=O)Nc2ccc(C(=O)Nc3ncc(-c4ccccc4)s3)cc2)cc1 | -3.44% | –

Target: Retinaldehyde dehydrogenase 3 (Homo sapiens) (UniProt P47895)
Assay: qHTS for Inhibitors of the Aldehyde Dehydrogenase Family (ALDH1A3) Primary screen (AID 2061315);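 also: plate controls were DMSO vehicle for no effect and reference inhibitor for full effect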
Details: ALDH inhibition qHTS; series mostly up to 56 µM; activity change, negative = inhibition: at the top concentration

Row | Compound | activity change, negative = inhibition | Potency
41 | COc1ccc(-c2nc3ccccc3n2Cc2ccccc2)cc1COc1ccc(NC(C)=O)cc1 | 3.97% | –
42 | CCOc1ccc(CCNC(=O)c2cc3sccc3n2Cc2ccccn2)cc1OCC | -14.3% | –
43 | O=S(=O)(Nc1nccs1)c1ccc(NCc2cc(F)ccc2O)cc1 | 19% | –
44 | O=C(O)c1ccc(-c2noc(-c3cccc(Cl)c3)n2)cc1 | -23.6% | –
45 | CC(=O)Nc1sc2c(c1-c1cncnc1)CCNC2 | -5.42% | –
46 | Cc1ccc([S+](=O)([O-])n2cc(-c3ccc(-c4ccccc4)cc3)c3ccccc32)cc1 | 7.98% | –
47 | Cc1ccc(-c2csc3ncnc(Sc4nnnn4C)c23)cc1 | 0.754% | –
48 | Cc1cccc2oc(NC3=NC(c4[nH]ncc4Cl)C4=C(CCCC4=O)N3)nc12 (stereo not given) | – | inactive
49 | Cc1cc(NS(=O)(=O)CCNC(=O)Cc2ccc(Cl)c(Cl)c2)no1 | -1.8% | –
50 | Cc1ccc(S(=O)(=O)Nc2cnccc2C(=O)Nc2ccc(-n3cncn3)cc2)cc1 | -20.6% | –
51 | Cc1nnc(-c2cnn(C)c2)n1CCCn1ccnc1 | -5.88% | –
52 | O=C1CCc2cc(S(=O)(=O)Nc3cccc(-c4ccccc4)c3)ccc2N1 | 4.1% | –
53 | COc1ccc(S(=O)(=O)N2CCN(C(=O)C3COc4ccccc4O3)CC2)cc1 (stereo not given) | -3.31% | –
54 | Cc1cccc(-c2nnc(C)n2CCCn2ccnc2)c1N | -5.59% | –
55 | COC(=O)c1ccc2c(c1)S(=O)(=O)NC2=O | 4.05% | –
56 | O=C(NCCc1nc2ccccc2n1CCOc1ccc2cccnc2c1)C1CCCCC1 | -7.76% | –
57 | CCNC(=O)C1CCN(C(=O)C(C)(C)NC(=O)Nc2ccccc2Cl)CC1 | -1.23% | –
58 | CCCCNc1nc(C)nc2c1nc(-c1ccccc1)n2CCN1CCCCC1 | 7.39% | –
59 | O=C(Nc1ccc(Cl)c(Cl)c1)Nc1nnc(-c2ccc(F)cc2)s1 | 2.14% | –
60 | Nc1nc(NCc2ccc(-c3ccnc(C(F)(F)F)c3)cc2)c2ccccc2n1 | 54.7% | –

Row | Compound | activity change, negative = inhibition | Potency
61 | Cc1cc2c(s1)c1c(C)nn(Cc3ccccc3F)c(=O)c1n2C | -3.11% | –
62 | CC(C)(C)c1ccc(-c2ccc(=O)n(CC(=O)NCCc3ccccc3)n2)cc1 | 2.91% | –
63 | N#CN1CCC(NS(=O)(=O)c2cccc(F)c2)C1 (stereo not given) | 2.42% | –
64 | CC1OC2OC3C(OCC(O)C3O)OC(=O)C34CCC(C)(C)CC3C3=CCC5C6(C)CC(O)C(OC7OC(CO)C(O)C(O)C7OC7OCC(OC(=O)CC(C)(O)CC(=O)OC1C(OC1OCC(O)C(O)C1O)C2O)C(O)C7O)C(C)(CO)C6CCC5(C)C3(C)CC4O (stereo not given) | -13.4% [at 28 µM] | –
65 | Cc1cc(C)nc(NC(=S)N2CCN(c3ccc(Cl)c(Cl)c3)CC2)c1 | 29.7% | –
66 | CCCn1c(C)nc2c(NCCN3CCCCC3)nc(C)nc21 | 16.8% | –
67 | Cc1cc(C)nc(NC(=S)N2CCN(c3noc4ccccc34)CC2)c1 | -2.77% | –
68 | O=C(CSc1nc2ccccc2[nH]1)N1CCOCC1 | 7.21% | –
69 | CCOC(=O)c1c(-c2ccc(OC)cc2)csc1NC(=O)C1CCCO1 (stereo not given) | 15.1% | –
70 | O=[N+]([O-])c1ccccc1S(=O)(=O)N1CCN(S(=O)(=O)c2ccc3c(c2)OCCO3)CC1 | -0.0089% | –
71 | COc1cc(OC)cc(-c2nnc3n2N=C(c2ccc(OC)cc2OC)CS3)c1 | 0.762% | –
72 | Cc1cc(N[S+](=O)([O-])c2ccc(NC(=O)Cc3ccc(Cl)nc3)cc2)no1 | -6.39% | –
73 | CCOC(=O)c1ccc(-c2ccc3ncnc(NCc4ncc[nH]4)c3c2)o1 | 6.5% | –
74 | Cc1csc(CNc2ncnc3ccc(-c4ccc5c(c4)OCO5)cc23)c1 | 0.292% | –
75 | COC(=O)c1ccc(O)c2ncc(N(C)C)cc12 | -16.7% | –
76 | C=C1CC2OC(=O)C(=C)C2C(OC(=O)/C(C)=C\C)CC2(C)OC1=CC2=O (stereo not given) | -2.96% | –
77 | CCCn1c(-c2ccc(F)cc2)nc2c(NCC3CCN(C)CC3)nc(C)nc21 | 17.7% | –
78 | Cn1cc2ccc(-c3ccc4ncnc(NCc5cccs5)c4c3)cc2n1 | -5.2% | –
79 | COc1ccc(CNC(=O)c2nc(S(=O)(=O)Cc3ccccc3)ncc2Cl)cc1 | 0% | –
80 | Cc1ccc(S(=O)(=O)Nc2ccc(C(=O)Nc3ncc(-c4ccccc4)s3)cc2)cc1 | -6.3% | –
